The results in this text go back to PubChem BioAssay (NCATS).

Experiment [1] is described as follows: qHTS Assay for Lipid Storage Modulators (AID 1519; calls by dose curve). To be noted: Drosophila S3 cells, BODIPY lipid droplet/cell ratio, laser cytometry, cells loaded with oleic acid. An outline of the steps:
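Cells seeded at 5,000 per well were treated with compounds over a concentration series and loaded with oleic acid (400 uM, as added). Lipid droplet fluorescence (488 nm excitation, 500-530 nm channel) was read by laser-scanning cytometry and normalized to 20 uM Triacsin C.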
Background: qHTS replaces the single test concentration by a dilution series.

Experiment [2] concerns the target Ubiquitin carboxyl-terminal hydrolase 1 (Homo sapiens) (UniProt O94782). Description: Inhibitors of USP1/UAF1: Pilot qHTS (AID 504865). Note: nearly all actives have a fitted effect of over 35% in size. Note: potency is the fitted concentration of half-maximal effect. The essentials:
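In 50mM HEPES pH 7.8 containing 0.5mM EDTA, 1mM TCEP, 0.1 mg/ml BSA and 0.01% Tween-20, 1nM USP1/UAF1 is exposed to compound for 15 min, then Ub-Rho (150nM final) is added and fluorescence is read over time.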

Experiment [3] can be described thus: AP1 Signaling Pathway (AID 357; active = well fitted curve in either direction with a large enough effect, not every such curve was filed as active;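 note: ME-180 reporter cells stimulated with EGF at its EC50 level; % is set by controls: 0 for no effect and ±100 for the full control effect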). To be noted: ME-180 AP-1-bla reporter, EGF-induced, beta-lactamase ratio, 5 h; at 7.69 µM (top of the series) unless noted. The essentials: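 First, ME-180 AP-1-bla cells were cultured overnight at 37 °C in low-serum Opti-MEM. Next, titrated compounds with EC50 EGF were incubated 5 hours. Finally, CCF4 was added for 2.5 hours and the 460/530 nm ratio recorded.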

A short description of experiment [4]: NFAT Signaling Pathway (AID 444; active = well fitted curve in either direction with a large enough effect, not every such curve was filed as active;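 note: carbachol stimulus at about its EC50 of 1 µM final; % is set by controls: 0 for no effect and ±100 for the full control effect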). To be noted: Jurkat NFAT-bla M1, carbachol, beta-lactamase ratio, 5 h; at 7.69 µM (top of the series) unless noted. The essentials: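 Jurkat cells with NFAT-driven β-lactamase reporter and co-expressed M1 receptor, stimulated with carbachol (final 1 uM, ~EC50), compound titration, 5 h at 37 °C. CCF4 loaded 1 h at RT; 460/530 nm ratio gave %activity and AC50.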

Experiment [5] in a line: Stat Signaling Pathway (AID 446; active = well fitted curve in either direction with a large enough effect, not every such curve was filed as active;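 note: ME-180 cervical cancer cells given 40 pM IL-6 alongside compound; SIE-controlled beta-lactamase reporter measured as 460/530 nm FRET emission ratio; % is set by controls: 0 for no effect and ±100 for the full control effect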). To be noted: ME-180 SIE beta-lactamase reporter, IL-6 stimulated, 5 h; at 7.69 µM (top of the series) unless noted. An outline of the steps:
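Reporter line: ME-180 cervical carcinoma, SIE-beta-lactamase. Treatment: compound with 40 pM IL-6, 5 hrs, 37 C, in low-serum OPTI-MEM with 10 mM HEPES pH 7.3. Detection: 460/530 nm fluorescence.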

In experiment [6] the target is Glucocorticoid receptor (Homo sapiens) (UniProt P04150). Description: GR-GFP Redistribution (AID 450;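 active = compounds whose dose series gives a full or clear partial fitted curve of increased nuclear translocation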; note: potency is the fitted concentration of half-maximal effect). To be noted: U2OS GR-GFP nuclear translocation, laser cytometry, 2 h.
Glucocorticoid receptor (Homo sapiens), sequence (P04150 whole entry, looked up, the tested form may be a part): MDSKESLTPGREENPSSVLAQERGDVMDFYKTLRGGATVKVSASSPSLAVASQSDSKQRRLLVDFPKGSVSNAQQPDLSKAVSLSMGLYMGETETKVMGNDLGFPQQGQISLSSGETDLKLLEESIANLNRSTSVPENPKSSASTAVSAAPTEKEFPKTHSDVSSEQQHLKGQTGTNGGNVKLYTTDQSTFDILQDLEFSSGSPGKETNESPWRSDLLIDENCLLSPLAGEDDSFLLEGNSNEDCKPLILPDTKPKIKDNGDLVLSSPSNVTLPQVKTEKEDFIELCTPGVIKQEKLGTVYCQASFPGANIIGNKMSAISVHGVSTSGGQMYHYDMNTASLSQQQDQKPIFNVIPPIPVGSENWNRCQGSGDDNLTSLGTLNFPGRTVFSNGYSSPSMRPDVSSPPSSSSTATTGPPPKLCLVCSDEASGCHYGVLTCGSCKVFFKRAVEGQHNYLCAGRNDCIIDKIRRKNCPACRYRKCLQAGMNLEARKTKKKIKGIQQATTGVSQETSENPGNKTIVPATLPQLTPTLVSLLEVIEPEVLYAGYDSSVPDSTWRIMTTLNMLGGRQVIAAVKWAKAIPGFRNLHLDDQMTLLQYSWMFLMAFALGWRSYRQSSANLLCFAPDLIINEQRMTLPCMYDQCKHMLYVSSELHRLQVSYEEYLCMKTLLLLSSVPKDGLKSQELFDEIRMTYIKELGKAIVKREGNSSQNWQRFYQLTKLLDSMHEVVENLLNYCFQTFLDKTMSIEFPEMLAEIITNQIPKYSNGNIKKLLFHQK
Experiment [7] shares this target. Description: GR-EFC Redistribution (AID 451; calls by dose curve; note: potency is the fitted concentration of half-maximal effect). To be noted: CHO-K1 GR-EFC translocation, beta-gal luminescence, 2 h. The essentials: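 CHO-K1 cells expressing nuclear EA and GR-ED fragments of b-gal; compounds titrated up to 46 uM final, 2 h at 37 C. GR nuclear translocation read as complemented b-gal luminescence after 1 h RT detection.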
In experiment [8] the target is 3',5'-cyclic-AMP phosphodiesterase 4B (Homo sapiens) (UniProt Q07343). The experiment is described as follows: qHTS Assay for Inhibitors of PDE-IV (AID 607; active = well fitted activation curve with a large enough effect in the main read-out, with a control signal flat, not every such curve was filed as active; note: % of control where 0% means no effect). The essentials: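 Cell-based read-out of cAMP via a modified cyclic nucleotide-gated channel and membrane potential dye (535/590 nm) in HEK293 cells expressing PDE4 endogenously. Compounds tested up to 22.9 uM final; 100 uM RO 20-1724 reference.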
3',5'-cyclic-AMP phosphodiesterase 4B (Homo sapiens), sequence (Q07343 whole entry, looked up): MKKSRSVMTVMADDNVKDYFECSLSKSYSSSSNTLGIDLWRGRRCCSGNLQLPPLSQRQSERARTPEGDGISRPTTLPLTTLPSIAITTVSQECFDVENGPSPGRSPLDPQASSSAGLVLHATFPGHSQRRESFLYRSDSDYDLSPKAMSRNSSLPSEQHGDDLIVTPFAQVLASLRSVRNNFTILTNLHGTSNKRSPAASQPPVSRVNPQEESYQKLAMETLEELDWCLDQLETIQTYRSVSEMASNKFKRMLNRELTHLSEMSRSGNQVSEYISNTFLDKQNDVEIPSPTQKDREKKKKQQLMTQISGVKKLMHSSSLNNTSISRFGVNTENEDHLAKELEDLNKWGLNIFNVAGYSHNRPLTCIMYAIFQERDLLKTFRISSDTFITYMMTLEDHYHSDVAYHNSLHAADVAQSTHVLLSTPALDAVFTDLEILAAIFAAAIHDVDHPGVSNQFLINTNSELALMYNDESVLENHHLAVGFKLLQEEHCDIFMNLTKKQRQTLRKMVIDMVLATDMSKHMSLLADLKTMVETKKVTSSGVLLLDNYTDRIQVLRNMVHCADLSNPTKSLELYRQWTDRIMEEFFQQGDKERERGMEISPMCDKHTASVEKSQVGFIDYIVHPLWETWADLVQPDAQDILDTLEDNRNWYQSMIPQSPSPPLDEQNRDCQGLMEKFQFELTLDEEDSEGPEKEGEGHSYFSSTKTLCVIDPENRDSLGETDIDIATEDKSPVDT

Experiment [9] addresses ATP-dependent 6-phosphofructokinase (Trypanosoma brucei brucei) (UniProt O15648). Description: qHTS Assay to Find Inhibitors of T. brucei phosphofructokinase: hit validation (AID 492961). Note: % is set by controls: 0 for no effect and ±100 for the full control effect. An outline of the steps: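 Luminescence from ADP-Glo reports ADP generated as T. brucei PFK (1.25 nM) phosphorylates 0.5 mM fructose-6-phosphate using 0.1 mM ATP. Reactions ran 45 min at room temperature, pH 8.0.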

Experiment [10] has as its target Luciferin 4-monooxygenase (Photinus pyralis) (UniProt P08659). Description: Biochemical firefly luciferase enzyme assay for NPC (AID 624030).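 Note: purified P. pyralis luciferase at 10 nM with luciferin and ATP substrate; 0% = DMSO and -100% = full luciferase inhibition by PTC124 control; nearly all actives have a fitted effect of over 70% in size.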 The essentials: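 Purified P. pyralis luciferase at 10 nM in 50 mM Tris Acetate (final), luminescence read within 5 minutes of enzyme addition to compounds. Activity normalised to PTC124 versus DMSO; concentration-response curves classed by r2, magnitude and activity.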

Experiment [11] can be described thus: qHTS profiling for inhibitors of Plasmodium falciparum proliferation (AID 504749).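 Note: 0% = DMSO vehicle and full inhibition = artemisinin control; nearly all actives have a fitted effect of over 60% in size.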 To be noted: P. falciparum in erythrocytes, SYBR Green DNA, 72 h. The essentials: (§1)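 P. falciparum-infected erythrocytes (0.3% parasitemia, 2.5% hematocrit) incubated with compound 72 h at 37 C, 5% CO2. Parasite DNA detected by SYBR Green after lysis, overnight at room temperature; normalised to 0.29 uM artemisinin and DMSO.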

The subject of the next experiment is AS120. The description is as above. To be noted: P. falciparum in erythrocytes, SYBR Green DNA, 72 h; series mostly up to 28.7 µM. An outline of the steps: as §1
A further experiment has as its system CP201. Described as above. To be noted: P. falciparum in erythrocytes, SYBR Green DNA, 72 h; series mostly up to 12.8 µM. The essentials:
as §1

The test system of the next experiment is CP238. The experiment is described as above. To be noted: P. falciparum in erythrocytes, SYBR Green DNA, 72 h; series mostly up to 12.8 µM. The essentials: as §1
Another experiment deals with CP262. The description is as above. To be noted: P. falciparum in erythrocytes, SYBR Green DNA, 72 h; series mostly up to 12.8 µM. The essentials: as §1
A further experiment has as its system CP265. The description is as above. To be noted: P. falciparum in erythrocytes, SYBR Green DNA, 72 h; series mostly up to 12.8 µM. The essentials:
as §1

Another experiment has as its system FAB9. The description is as above. To be noted: P. falciparum in erythrocytes, SYBR Green DNA, 72 h; series mostly up to 12.8 µM. An outline of the steps: as §1
Another experiment concerns JCK. The description is as above. To be noted: P. falciparum in erythrocytes, SYBR Green DNA, 72 h; series mostly up to 12.8 µM. The essentials:
as §1

Experiment [12] has as its target Mitogen-activated protein kinase 10 (Mus musculus) (UniProt Q61831). Description: JNK3 AlphaScreen Assay (AID 530; active = well fitted curve in either direction with a large enough effect, not every such curve was filed as active). The essentials:
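Pre-activated (IL-1β/TNFα) JNK3 in HepG2 lysates phosphorylates biotin-GST-cJun(1-79), 10 uM ATP; anti-phospho-cJun(Ser73) AlphaScreen read at room temperature, pH 7.6 Tris buffer. Compounds pre-incubated 15 min as titrations.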
On the technique in general: Bead proximity is the source of the signal in Alpha formats.

Where [13] appears, read: measured here: cell count channel max response.
[14] abbreviates: measured here: lipid channel max response.
Setting [15] is: at 28.7 µM (top of the series), parasite line A.
Where [16] appears, read: at 28.7 µM (top of the series), parasite line B.

Several values for one entry are separate records, joined by “and”; a condition that tells them apart may be missing. Equal entries are not always repeated. Results filed as inconclusive are left out. Activity calls are given as the source filed them. Unless noted, calls come from the whole dose curve; as a rule, active = well fitted curve in the direction sought with a large enough effect; inconclusive = small, poorly fitted or top-dose-only effect, or another doubt; inactive = no such curve, though single readings can be large; an effect the other way counts as inactive or inconclusive.

Ubiquitin carboxyl-terminal hydrolase 1 (Homo sapiens), sequence (O94782 whole entry, looked up): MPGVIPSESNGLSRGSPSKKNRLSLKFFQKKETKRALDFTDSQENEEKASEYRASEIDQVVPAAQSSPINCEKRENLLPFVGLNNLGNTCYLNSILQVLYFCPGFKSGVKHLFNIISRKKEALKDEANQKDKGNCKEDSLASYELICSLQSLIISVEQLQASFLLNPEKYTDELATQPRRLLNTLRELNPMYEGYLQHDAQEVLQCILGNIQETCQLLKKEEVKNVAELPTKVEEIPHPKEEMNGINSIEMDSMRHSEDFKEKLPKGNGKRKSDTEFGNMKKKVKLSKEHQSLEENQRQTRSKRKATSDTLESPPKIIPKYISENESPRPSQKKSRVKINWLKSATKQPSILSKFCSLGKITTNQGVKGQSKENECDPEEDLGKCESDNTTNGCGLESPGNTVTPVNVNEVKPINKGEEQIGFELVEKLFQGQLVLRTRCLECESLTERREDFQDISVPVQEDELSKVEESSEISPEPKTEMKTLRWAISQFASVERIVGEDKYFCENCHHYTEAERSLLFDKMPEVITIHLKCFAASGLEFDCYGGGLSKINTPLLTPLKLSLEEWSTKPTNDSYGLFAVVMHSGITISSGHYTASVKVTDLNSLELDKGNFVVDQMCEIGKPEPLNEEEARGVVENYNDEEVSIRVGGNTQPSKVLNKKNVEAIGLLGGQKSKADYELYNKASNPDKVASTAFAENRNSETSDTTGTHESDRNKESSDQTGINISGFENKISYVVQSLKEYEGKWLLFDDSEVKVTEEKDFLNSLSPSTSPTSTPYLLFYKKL
Luciferin 4-monooxygenase (Photinus pyralis), sequence (P08659 whole entry, looked up): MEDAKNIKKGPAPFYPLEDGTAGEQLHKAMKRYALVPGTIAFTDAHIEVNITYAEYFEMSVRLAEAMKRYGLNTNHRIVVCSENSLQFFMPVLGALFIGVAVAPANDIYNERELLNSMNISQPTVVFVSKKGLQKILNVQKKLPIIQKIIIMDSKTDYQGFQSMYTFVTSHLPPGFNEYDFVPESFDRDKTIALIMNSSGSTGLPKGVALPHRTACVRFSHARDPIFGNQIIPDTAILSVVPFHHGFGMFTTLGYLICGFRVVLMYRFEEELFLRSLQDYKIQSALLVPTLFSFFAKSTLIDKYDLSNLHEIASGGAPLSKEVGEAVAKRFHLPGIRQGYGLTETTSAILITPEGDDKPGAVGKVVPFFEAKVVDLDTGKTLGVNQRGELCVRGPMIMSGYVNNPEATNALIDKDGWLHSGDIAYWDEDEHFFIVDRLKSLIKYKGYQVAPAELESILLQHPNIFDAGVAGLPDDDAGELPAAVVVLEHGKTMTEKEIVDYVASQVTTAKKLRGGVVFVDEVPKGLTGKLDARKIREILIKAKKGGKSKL
ATP-dependent 6-phosphofructokinase (Trypanosoma brucei brucei), sequence (O15648 whole entry, looked up): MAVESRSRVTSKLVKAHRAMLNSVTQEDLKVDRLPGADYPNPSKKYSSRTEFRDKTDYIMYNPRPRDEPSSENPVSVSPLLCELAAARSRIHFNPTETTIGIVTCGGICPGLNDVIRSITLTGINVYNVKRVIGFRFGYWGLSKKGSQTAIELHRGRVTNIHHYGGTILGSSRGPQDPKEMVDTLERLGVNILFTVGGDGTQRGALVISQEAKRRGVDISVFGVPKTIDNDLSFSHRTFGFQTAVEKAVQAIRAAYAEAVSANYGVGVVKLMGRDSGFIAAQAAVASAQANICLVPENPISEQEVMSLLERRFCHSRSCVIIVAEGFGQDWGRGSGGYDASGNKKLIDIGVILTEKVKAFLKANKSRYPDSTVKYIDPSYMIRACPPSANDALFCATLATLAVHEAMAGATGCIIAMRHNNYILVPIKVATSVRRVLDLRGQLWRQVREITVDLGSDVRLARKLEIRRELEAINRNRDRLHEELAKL

With `N=c1ccn2c(n1)OC1C(O)C(CO)OC12` (stereo not drawn), the activity change, negative = inhibition in [1] (at 57.5 µM (top of the series)) is 3.87% (inactive) and 5.45% (inactive). Also, the max response was 0.631% and 1.94% in experiment [1] (setting [13]); 7.88% and 22.5% in [1] (setting [14]). The Potency entry in experiment [2] is “inactive”.
`C=C1C2CC[C@@]3(C)C(c4ccoc4)OC(=O)C[C@@]13OC1CC(O)C(C)(C)C(CC(=O)OC)[C@@]12C` (stereo partly drawn): in experiment [2], the Potency result was “inactive”.
With `CC1(C)O[C@@H]2C[C@H]3[C@H]4C[C@H](F)C5=CC(=O)C=C[C@@]5(C)[C@@H]4[C@H](O)C[C@]3(C)[C@]2(C(=O)CO)O1`, the activity change, negative = inhibition was 21.4% [at 17.2 µM] (inactive) in [3], -5.12% [at 17.2 µM] (inactive) in experiment [4] and -4.94% (inactive) in experiment [1] (at 25.7 µM (top of the series)). Moreover, the activity, negative = inhibition in experiment [5] was -5.69% [at 17.2 µM] (inactive); in experiment [11] (at 12.8 µM (top of the series), parasite line A), -1.94% (inactive); in [11] (at 12.8 µM (top of the series), parasite line B), 13.2% (inactive). In addition, the results for the Potency in experiment [6] and in experiment [7] were 0.00395 µM (active) and 0.00485 µM (active), respectively. For the same molecule, the Potency result (in [8]; in experiment [2]; in the experiment on AS120; with CP201; with CP238; in the experiment on CP262) was “inactive” throughout. Besides, the Potency entry in the experiment on CP265, in the experiment on FAB9 and with JCK was “inactive” in each case. Further, the max response in experiment [1] (setting [13]) was -24%; in experiment [1] (setting [14]), -28.6%. The molecule was called inactive in [9] and in experiment [10].
Turning to `CN[C@@H](CC(C)C)C(=O)N[C@@H]1C(=O)N[C@H](CC(N)=O)C(=O)N[C@@H]2C(=O)N[C@H]3C(=O)N[C@H](C(=O)N[C@H](C(=O)O)c4cc(O)cc(O)c4-c4cc3ccc4O)[C@H](O)c3ccc(c(Cl)c3)Oc3cc2cc(c3O[C@H]2O[C@@H](CO)[C@@H](O)[C@@H](O)[C@@H]2O[C@@H]2C[C@](C)(N)[C@H](O)[C@H](C)O2)Oc2ccc(cc2Cl)[C@@H]1O`, the activity change, negative = inhibition is 4.27% [at 17.2 µM] (inactive) in experiment [3], -5.38% [at 17.2 µM] (inactive) in [4] and -2.11% (inactive) in [1] (at 25.7 µM (top of the series)). Besides, the figures for the activity, negative = inhibition in experiment [5], in [11] (setting [15]) and in experiment [11] (setting [16]) were 7.22% [at 17.2 µM] (inactive), 3.64% (inactive) and 4.98% (inactive), respectively. Besides, the Potency in experiment [6] and in experiment [7] was > 20.6 µM (inactive) in each case. In addition, the Potency result (in [12]; in experiment [8]; in the experiment with AS120; in the experiment on CP201; with CP238; with CP262) was “inactive” in each case. The Potency entry in the experiment on CP265, with FAB9 and in the experiment with JCK was “inactive” each time. Moreover, the max response in experiment [1] (setting [13]) is 5.45%; in experiment [1] (setting [14]) it was 3.37%. Also, the call in experiment [9] and in [10] was inactive.
On to `CC1CC2C3CCC4=CC(=O)C=C[C@@]4(C)[C@]3(F)C(O)C[C@]2(C)[C@]1(O)C(=O)CO` (stereo partly drawn), for which the activity change, negative = inhibition in experiment [1] (at 57.5 µM (top of the series)) was -0.857% (inactive) and 2.9% (inactive). Also, the max response in experiment [1] (setting [13]) was 20% and 4.4%; in experiment [1] (setting [14]), 23.5% and 9.45%. Besides, the Potency entry in [2] is “inactive”.
Turning to `O=C(Cc1cccs1)NC1C(=O)N2C(C(=O)[O-])=C(C[n+]3ccccc3)CSC12` (stereo not drawn), in experiment [1] (at 57.5 µM (top of the series)), the activity change, negative = inhibition was 7.61% (inactive). In addition, the max response in [1] (setting [13]) was found to be 18%; in [1] (setting [14]), 28.7%. In experiment [2], the Potency was 79.4 µM (active). Further, the result in experiment [10] was inactive. The values for the activity, negative = inhibition in experiment [11] (setting [15]) and in experiment [11] (setting [16]) were 4.33% (inactive) and -24.5% (inactive), respectively. Also, the Potency entry in the experiment with AS120, in the experiment on CP201, in the experiment on CP238, in the experiment on CP262, in the experiment on CP265 and in the experiment on FAB9 was “inactive” in each case. Besides, the Potency result in the experiment with JCK was “inactive”.
For `COC(=O)C1OC(=O)C2OC23[C@]2(C)C(O)CC4C(C)(C)C(OC(C)=O)CC(OC(C)=O)[C@@]4(C)C2CC[C@@]13C` (stereo partly drawn), the activity change, negative = inhibition in [1] (at 57.5 µM (top of the series)) was -1.67% (inactive) and 3.12% (inactive). The max response in [1] (setting [13]) was 17.5% and 7.5%; in experiment [1] (setting [14]), 17.7% and 13.2%. The Potency entry in experiment [2] was “inactive”.
As to `C1CCN2C[C@H]3C[C@H](CN4CCCCC34)C2C1` (stereo partly drawn), the activity change, negative = inhibition in experiment [1] (at 57.5 µM (top of the series)) was 2.4% (inactive) and 4.93% (inactive). Further, the max response in experiment [1] (setting [13]) is 17.1% and 11%; in experiment [1] (setting [14]) it was 19.7% and 18.8%. Moreover, in experiment [2], the Potency result was “inactive”.
